From PubChem BioAssay (EPA / NIEHS) come the findings set out here.

Results filed as inconclusive are left out. The source made the active and inactive calls. How the source made its calls, unless noted: active means hit-call score of the fitted dose curve at least 0.9, where 1 is the maximum; inconclusive means response in the unintended direction; inactive means score below 0.9.

The nature of assay [1]: TOX21_p53_BLA_p2_viability: Viability Assessment in the Tox21 HCT-116 p53 Agonism Beta-lactamase Assay, Phase 2 (AID 2283591).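 Further: compound exposure lasted 16 h at 37 °C; actives lower the ATP signal meaning cytotoxicity.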 The procedure, abridged:
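HCT-116 p53-bla cells (4000/well) rested 5 h at 37C, then received compounds in DMSO (217-fold dilution) for 16 h at 37C, 5% CO2. After the CCF4 read, CellTiter-Glo was added; ATP luminescence was read after 30 min at room temperature.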

The target of assay [2] is Cellular tumor antigen p53 (Homo sapiens) (UniProt P04637). In words: TOX21_p53_BLA_p2_ratio: Tox21 HCT-116 p53 Agonism Beta-lactamase Assay, Ratio, Phase 2 (AID 2283592). The procedure, abridged:
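Plated HCT116 p53-bla cells (4000/well) received compound after 5 h, then 16 h at 37C/5% CO2. CCF4-AM added, 2 h RT. Ratio of 460 to 530 nm emission taken as the p53 reporter signal.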

Assay [3] has the same target. In words: TOX21_p53_BLA_p3_ratio: Tox21 HCT-116 p53 Agonism Beta-lactamase Assay, Ratio, Phase 3 (AID 2283596). The procedure, abridged:
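Cells were seeded at 4000/well, rested 5 h at 37C, then dosed with DMSO compound solutions (217-fold dilution) for 16 h. CCF4-AM substrate was loaded for 2 h at room temperature, and the 460/530 nm emission ratio was fitted for gain of signal versus DMSO.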

The target is the same in assay [4]. Briefly: TOX21_p53_BLA_p5_ratio: Tox21 HCT-116 p53 Agonism Beta-lactamase Assay, Ratio, Phase 5 (AID 2283599). The procedure, abridged: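 HCT-116 cells carrying a p53-inducible beta-lactamase reporter were seeded at 4000 cells/well and dosed after 5 h with compound in DMSO (217-fold dilution). After 16 h at 37C, CCF4-AM substrate was added for 2 h, and the 460/530 nm emission ratio was scored as gain-of-signal versus DMSO.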

The nature of assay [5]: TOX21_p53_BLA_p5_viability: Viability Assessment in the Tox21 HCT-116 p53 Agonism Beta-lactamase Assay, Phase 5 (AID 2283600). The procedure, abridged: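 Workflow: seed 4000 cells per well, wait 5 h, add compounds (DMSO, 217-fold dilution), incubate 16 h, load CCF4-AM 2 h, add CellTiter-Glo, read luminescence after 30 min.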
In assay [6] the target is Cellular tumor antigen p53 (Homo sapiens) (UniProt P04637). Briefly: TOX21_p53_BLA_p4_ratio: Tox21 HCT-116 p53 Agonism Beta-lactamase Assay, Ratio, Phase 4 (AID 2283601). Summed up: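 HCT116 cells carrying an inducible beta-lactamase reporter were plated at 4000 cells/well, rested 5 h, then exposed to compounds in DMSO (217-fold dilution) for 16 h at 37C. CCF4-AM substrate was loaded 2 h at room temperature; 460/530 nm emission ratio scored gain-of-signal versus DMSO.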
Cellular tumor antigen p53 (Homo sapiens), sequence (P04637 whole entry, looked up): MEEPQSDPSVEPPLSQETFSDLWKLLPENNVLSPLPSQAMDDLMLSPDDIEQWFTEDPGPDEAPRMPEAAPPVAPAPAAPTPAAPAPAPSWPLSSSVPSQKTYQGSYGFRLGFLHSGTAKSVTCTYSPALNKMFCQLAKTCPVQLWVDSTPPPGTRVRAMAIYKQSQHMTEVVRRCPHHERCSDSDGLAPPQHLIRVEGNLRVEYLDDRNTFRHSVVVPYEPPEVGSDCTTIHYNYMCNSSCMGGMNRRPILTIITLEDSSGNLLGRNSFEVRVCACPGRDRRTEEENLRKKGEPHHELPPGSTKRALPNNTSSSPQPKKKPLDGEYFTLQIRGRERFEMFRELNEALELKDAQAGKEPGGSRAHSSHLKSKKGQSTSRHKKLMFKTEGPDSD

Assay [7] in a line: CCTE_Harrill_HTTr_Viability_MCF7: CCTE's 6-hour Cell Viability Assessment for the High-Throughput Transcriptomics (HTTr) Platform, in MCF-7 cells cultured in DMEM + 10% fetal bovine serum, Harrill Lab (AID 2284010; active means hit-call score of the fitted dose curve at least 0.9, where 1 is the maximum; inactive means score below 0.9). Summed up:
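Read-out is propidium iodide gain of signal by high-content imaging, reflecting membrane integrity loss. Measurements are taken 6 h after dosing, eight concentrations per chemical, with DMSO serving as baseline for bidirectional curve fitting.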

Assay [8] is described as follows: CCTE_Harrill_HTTr_Apoptosis_MCF7: CCTE's 6-hour Apoptosis Assessment for the High-Throughput Transcriptomics (HTTr) Platform, in MCF-7 cells cultured in DMEM + 10% fetal bovine serum, Harrill Lab (AID 2284011; active means hit-call score of the fitted dose curve at least 0.9, where 1 is the maximum; inactive means score below 0.9). The procedure, abridged: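 MCF-7 (DMEM + 10% FBS), 384-well; 8-pt dilution series, 6 h chemical exposure; caspase-3/7 activation via CellEvent Caspase 3/7 Green, HCI; bidirectional fit vs DMSO.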

Regarding `CCCCS`, the outcome in assay [1], in assay [2], in assay [3], in assay [4] and in assay [5] was inactive.

With `CC1=C(C(=O)O)N2C(=O)[C@@H](NC(=O)[C@H](N)c3ccc(O)cc3)[C@H]2SC1`, the molecule was called inactive in assay [1], in assay [2], in assay [3], in assay [4], in assay [5] and in assay [6].

Regarding `CCC(=O)OC(=O)CC`, the call in assay [1], in assay [2], in assay [3], in assay [4], in assay [5] and in assay [6] was inactive.

`CNC(=O)OCc1cccc(COC(=O)NC)n1`: the call in assay [1], in assay [2], in assay [3], in assay [4] and in assay [5] was inactive.

The term AC50 denotes the concentration giving half of the maximal activity seen. Turning to `Cc1cc(=O)oc2cc(O)cc(O)c12`, the result in assay [1], in assay [2], in assay [3], in assay [4] and in assay [5] was inactive. Further, the AC50 in assay [6] was 41.7 µM (active).

With `CCC1OCC(COc2ccc(Oc3ccccc3)cc2)O1` (stereo not given), the result in assay [1], in assay [2], in assay [3], in assay [4], in assay [5] and in assay [6] was inactive.

For `O=Cc1ccc(Cl)cc1`, the outcome in assay [1], in assay [2], in assay [3], in assay [4], in assay [5] and in assay [6] was inactive.

As to `CC(=O)N[C@@H](CC(C)C)C(=O)O`, the outcome in assay [1], in assay [2], in assay [3], in assay [4], in assay [5] and in assay [6] was inactive.

With `CO/N=C(\C(=O)N[C@@H]1C(=O)N2C(C(=O)O)=CCS[C@H]12)c1csc(N)n1`, the call in assay [1], in assay [2], in assay [3], in assay [4], in assay [5] and in assay [6] was inactive.

`CCCCCC=CCC1CC(=O)OC1=O` (stereo not given): the call in assay [1], in assay [2], in assay [3], in assay [4], in assay [5] and in assay [6] was inactive.

As to `OCCN1CCN(CCO)CC1`, the molecule was called inactive in assay [1], in assay [2], in assay [3], in assay [4], in assay [5] and in assay [6].

As for `CC1CCC(NC(=O)N(CCCl)N=O)CC1` (stereo not given), the outcome in assay [1], in assay [2], in assay [3], in assay [4], in assay [5] and in assay [6] was inactive.

For H-RKDVY-OH, the result in assay [1], in assay [2], in assay [3], in assay [4], in assay [5] and in assay [6] was inactive.

`c1coc(Cn2cccc2)c1`: the call in assay [1], in assay [2], in assay [3], in assay [4], in assay [5] and in assay [6] was inactive.

Regarding `O=C(O)CNC(=O)c1ccc([N+](=O)[O-])cc1`, the outcome in assay [1], in assay [2], in assay [3], in assay [4], in assay [5] and in assay [6] was inactive.

For the molecule `CN1C(=O)CC(c2ccccc2)C1=O` (stereo not given), the call in assay [1], in assay [2], in assay [3], in assay [4], in assay [5] and in assay [6] was inactive.

`C/C=C/C=C/CO`: the outcome in assay [1], in assay [2], in assay [3], in assay [4], in assay [5] and in assay [6] was inactive.

Take `CCOC(=O)COc1ccc2c(C)c(CCN(CC)CC)c(=O)oc2c1`: the result in assay [1], in assay [2], in assay [3], in assay [4], in assay [5] and in assay [6] was inactive.

For the molecule `N=C(N=C(N)N)N1CCOCC1`, the molecule was classed as inactive in assay [1], in assay [2], in assay [3], in assay [4], in assay [5] and in assay [6].

On to `CCN(CC)c1cccc(O)c1`, for which the molecule was classed as inactive in assay [1], in assay [2], in assay [3], in assay [4], in assay [5] and in assay [6].

As for `CC(=O)Oc1cccc(C)c1`, the molecule was called inactive in assay [1], in assay [2], in assay [3], in assay [4], in assay [5] and in assay [6].

On to `C[C@@]12C(=O)OC(=O)[C@]1(C)C1CCC2O1`, for which the molecule was classed as inactive in assay [1], in assay [3], in assay [4] and in assay [5]. Moreover, the half-maximal activity concentration (AC50) in assay [2] was 0.446 µM (active); in assay [6], 2.91 µM (active).

`CC(C)(C)OCC1CO1` (stereo not given): the molecule was called inactive in assay [1], in assay [2], in assay [3], in assay [4], in assay [5] and in assay [6].

In the case of `Cc1cccc(Br)c1`, the molecule was classed as inactive in assay [1], in assay [2], in assay [3], in assay [4] and in assay [6].

Regarding `CC(C)(CO)[C@@H](O)C(=O)NCCC(=O)NCCSSCCNC(=O)CCNC(=O)[C@H](O)C(C)(C)CO`, the outcome in assay [1], in assay [2], in assay [3], in assay [4] and in assay [6] was inactive.

Turning to `O=C1OCCN1N=Cc1ccc([N+](=O)[O-])o1`, the outcome in assay [1], in assay [2], in assay [3], in assay [4], in assay [5] and in assay [6] was inactive. The result in assay [7] and in assay [8] was inactive.

In the case of `CCCCCCCCCCCCCCCCCCOCC(O)CO` (stereo not given), the molecule was classed as inactive in assay [1], in assay [2], in assay [3], in assay [4], in assay [5] and in assay [6].

As for `CN1CCCCC1CCN1c2ccccc2Sc2ccc(S(C)=O)cc21` (stereo not given), the result in assay [1], in assay [2], in assay [3], in assay [4] and in assay [6] was inactive.

As for `Oc1cc(O)c(Cl)cc1Cl`, the result in assay [1], in assay [3], in assay [4] and in assay [6] was inactive. Further, the AC50 in assay [2] is 64.5 µM (active).

Consider `NC(=O)N[C@@H](CCC(=O)O)C(=O)O`, for which the call in assay [1], in assay [2], in assay [3], in assay [4] and in assay [6] was inactive.
